# In PubChem BioAssay:
# Activity calls are given as the source filed them.
# Legend:
# [1] = small molecules captured by biotinylated probe aFSTL3 – biochemical, small-molecule microarray, fluorescence 635/667, stem cell growth factor project, primary screen (AID 1064); details: higher = more signal;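 also: measures binding of the biotinylated anti-FSTL3 antibody to printed compounds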
# [2] = binders from COS7 lysate, DM2A8 probe, primary screen, torsin A project, cell lysate, small-molecule microarray, fluorescence 635/667 (AID 1065); details: higher = more signal, COS7 lysate expressing mutant human TOR1A
# [3] = small molecules captured by biotinylated probe aFGF2 – biochemical, small-molecule microarray, fluorescence 635/667, stem cell growth factor project, primary screen (AID 1067); details: higher = more signal;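 also: measures binding of biotinylated aFGF2 protein to printed compounds on slides; z-score merges feature fluorescence and signal-to-noise across triplicate slides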
# [4] = small molecules captured by biotinylated probe aFGF10 – biochemical, small-molecule microarray, fluorescence 635/667, stem cell growth factor project, primary screen (AID 1071); details: higher = more signal;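 also: score merges 667 nm spot intensity and signal to noise from triplicate slides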
# [5] = molecular target: Neurogenic locus notch homolog protein 2 (Homo sapiens) (UniProt Q04721); assay: small molecules binding Notch2 protein – biochemical, small-molecule microarray, 635 nm fluorescence, stem cell growth factors, primary screen (AID 1073); details: higher = more signal
# [6] = molecular target: Pro-neuregulin-1, membrane-bound isoform (Homo sapiens) (UniProt Q02297); assay: small molecules binding neuregulin-1 protein – biochemical, small-molecule microarray, fluorescence 635/667, psychiatric disease protein project, primary screen (AID 1075); details: NRG1 binding, 635 nm fluorescence, higher = more signal;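 also: score combines 667 nm spot fluorescence with signal to noise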
# Chain of Pro-neuregulin-1, membrane-bound isoform (Homo sapiens) (Q02297 whole entry, looked up, the tested form may be a part, canonical isoform): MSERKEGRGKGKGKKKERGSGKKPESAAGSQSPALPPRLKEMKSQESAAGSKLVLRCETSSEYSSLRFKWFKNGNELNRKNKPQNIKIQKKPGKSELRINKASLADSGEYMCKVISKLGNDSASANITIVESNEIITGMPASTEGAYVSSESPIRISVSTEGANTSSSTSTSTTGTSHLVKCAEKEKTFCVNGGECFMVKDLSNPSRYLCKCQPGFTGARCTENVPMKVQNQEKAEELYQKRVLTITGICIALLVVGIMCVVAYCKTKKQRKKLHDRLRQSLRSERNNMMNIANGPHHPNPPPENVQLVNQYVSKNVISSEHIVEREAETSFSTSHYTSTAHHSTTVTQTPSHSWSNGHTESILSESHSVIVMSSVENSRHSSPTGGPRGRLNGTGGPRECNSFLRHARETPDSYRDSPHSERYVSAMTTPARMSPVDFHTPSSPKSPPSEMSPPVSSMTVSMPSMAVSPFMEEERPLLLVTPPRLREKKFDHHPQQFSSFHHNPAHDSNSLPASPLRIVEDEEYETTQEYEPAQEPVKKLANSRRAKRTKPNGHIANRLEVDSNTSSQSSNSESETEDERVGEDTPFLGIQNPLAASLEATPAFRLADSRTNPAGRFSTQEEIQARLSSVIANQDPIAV
# [7] = system: Neuregulin-1 EGF-like domain; assay: small molecules binding NRG1 EGF domain – biochemical, small-molecule microarray, 635 nm fluorescence, primary screen (AID 1081); details: higher = more signal;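 also: binding of the protein to compounds printed on small-molecule microarray slides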
# [8] = FRG1 expression reporter modulators in myotubes – cell-based, C2C12 myotubes, firefly/Renilla luciferase, luminescence, FRG1 inhibition for FSHD, primary screen (AID 1084); details: FRG1 promoter luciferase, higher = more signal, called active from +8 up or from −8 down
# [9] = small molecules captured by biotinylated probe aFST – biochemical, small-molecule microarray, fluorescence 635/667, stem cell growth factor project, primary screen (AID 1086); details: higher = more signal;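 also: score merges 667 nm fluorescence with signal-to-noise of each printed compound spot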
# [10] = binders of probe aHhip on microarray, primary screen, stem cell growth factor project, biochemical, small-molecule microarray, fluorescence 635/667 (AID 1087); details: higher = more signal;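 also: score merges spot fluorescence at 667nm with spot signal to noise ratio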
# [11] = system: PRMT1 (protein arginine N-methyltransferase 1); assay: small molecules binding arginine methyltransferase PRMT1 – biochemical, small-molecule microarray, 635 nm fluorescence, primary screen (AID 1088); details: higher = more signal;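 also: binding of Prmt1 protein to compounds spotted on small-molecule microarray slides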
# [12] = growth effects on S. cerevisiae YJM789 – YJM789 clinical isolate, OD600, 24 h, basal, primary screen (AID 1089); details: higher = more signal, called active from +8 up or from −8 down;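 also: growth of clinical yeast isolate S. cerevisiae YJM 789 seeded 1000 cells per well; test concentration not given here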
# [13] = S. pombe growth modifiers, basal conditions – strain 972, OD600, 24 h, no modulator, primary screen (AID 1090);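 also: basal condition with compound alone and no growth modifier present; test concentration not given here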; details: S. pombe 972 growth, higher = more signal, called active from +8 up or from −8 down
# [14] = budding yeast growth modifiers under rapamycin – strain BY4716, OD600, 96 h, primary screen (AID 1091); also: test concentration not given here; details: S. cerevisiae BY4716 + rapamycin, higher = more signal, called active from +8 up or from −8 down
# [15] = molecular target: Torsin-1A-interacting protein 2 (Homo sapiens) (UniProt Q8NFQ8); assay: small molecules binding lysate-expressed LULL1 – cell lysate, human LULL1 lysate, 635/667 nm fluorescence, primary screen (AID 1092); details: small-molecule microarray, hLULL1 lysate binding, 635 nm fluorescence; higher = more signal;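 also: probe is lysate of COS7 cells overexpressing human LULL1; score merges per-feature 667 nm fluorescence with signal-to-noise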
# Chain of Torsin-1A-interacting protein 2 (Homo sapiens) (Q8NFQ8 whole entry, looked up): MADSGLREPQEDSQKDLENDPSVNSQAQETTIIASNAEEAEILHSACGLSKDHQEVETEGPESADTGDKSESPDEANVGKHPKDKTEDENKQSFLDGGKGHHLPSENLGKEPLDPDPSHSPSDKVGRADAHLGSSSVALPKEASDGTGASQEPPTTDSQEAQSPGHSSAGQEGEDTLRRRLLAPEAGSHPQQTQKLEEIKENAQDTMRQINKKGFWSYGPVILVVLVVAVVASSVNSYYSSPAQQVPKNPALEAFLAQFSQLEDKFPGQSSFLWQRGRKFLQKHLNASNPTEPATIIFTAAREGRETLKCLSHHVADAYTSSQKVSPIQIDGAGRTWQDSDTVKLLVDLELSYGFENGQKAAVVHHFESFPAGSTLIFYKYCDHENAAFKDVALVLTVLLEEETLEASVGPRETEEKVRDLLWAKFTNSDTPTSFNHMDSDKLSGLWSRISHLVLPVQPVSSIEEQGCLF
# [16] = optical density change of DRC41 E. coli – strain DRC41, OD650, 24 h, E. coli filamentation project, primary screen (AID 1093);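 also: MC1000 strain lacking acrAB efflux and sulA so SOS filamentation is blocked; test concentration not given here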; details: E. coli DRC41 growth, higher = more signal, called active from +8 up or from −8 down
# [17] = probe aLefty2 binding to arrayed compounds – biochemical, biotinylated probe, 635/667 nm fluorescence, primary screen (AID 1094); details: small-molecule microarray, higher = more signal;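 also: score merges spot fluorescence near 667 nm with spot signal-to-noise ratio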
# [18] = system: Noggin (protein binding on small-molecule microarray); assay: small molecules binding Noggin protein – biochemical, 635/667 nm fluorescence, primary screen (AID 1095); details: 635 nm fluorescence, higher = more signal;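 also: score merges 667 nm feature fluorescence with signal to noise over triplicate slides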
# [19] = molecular target: Neurogenic locus notch homolog protein 3 (Homo sapiens) (UniProt Q9UM47); assay: small molecules binding NOTCH3 protein – biochemical, 635/667 nm fluorescence, primary screen (AID 1096); details: small-molecule microarray, 635 nm fluorescence, higher = more signal
# Chain of Neurogenic locus notch homolog protein 3 (Homo sapiens) (Q9UM47 whole entry, looked up): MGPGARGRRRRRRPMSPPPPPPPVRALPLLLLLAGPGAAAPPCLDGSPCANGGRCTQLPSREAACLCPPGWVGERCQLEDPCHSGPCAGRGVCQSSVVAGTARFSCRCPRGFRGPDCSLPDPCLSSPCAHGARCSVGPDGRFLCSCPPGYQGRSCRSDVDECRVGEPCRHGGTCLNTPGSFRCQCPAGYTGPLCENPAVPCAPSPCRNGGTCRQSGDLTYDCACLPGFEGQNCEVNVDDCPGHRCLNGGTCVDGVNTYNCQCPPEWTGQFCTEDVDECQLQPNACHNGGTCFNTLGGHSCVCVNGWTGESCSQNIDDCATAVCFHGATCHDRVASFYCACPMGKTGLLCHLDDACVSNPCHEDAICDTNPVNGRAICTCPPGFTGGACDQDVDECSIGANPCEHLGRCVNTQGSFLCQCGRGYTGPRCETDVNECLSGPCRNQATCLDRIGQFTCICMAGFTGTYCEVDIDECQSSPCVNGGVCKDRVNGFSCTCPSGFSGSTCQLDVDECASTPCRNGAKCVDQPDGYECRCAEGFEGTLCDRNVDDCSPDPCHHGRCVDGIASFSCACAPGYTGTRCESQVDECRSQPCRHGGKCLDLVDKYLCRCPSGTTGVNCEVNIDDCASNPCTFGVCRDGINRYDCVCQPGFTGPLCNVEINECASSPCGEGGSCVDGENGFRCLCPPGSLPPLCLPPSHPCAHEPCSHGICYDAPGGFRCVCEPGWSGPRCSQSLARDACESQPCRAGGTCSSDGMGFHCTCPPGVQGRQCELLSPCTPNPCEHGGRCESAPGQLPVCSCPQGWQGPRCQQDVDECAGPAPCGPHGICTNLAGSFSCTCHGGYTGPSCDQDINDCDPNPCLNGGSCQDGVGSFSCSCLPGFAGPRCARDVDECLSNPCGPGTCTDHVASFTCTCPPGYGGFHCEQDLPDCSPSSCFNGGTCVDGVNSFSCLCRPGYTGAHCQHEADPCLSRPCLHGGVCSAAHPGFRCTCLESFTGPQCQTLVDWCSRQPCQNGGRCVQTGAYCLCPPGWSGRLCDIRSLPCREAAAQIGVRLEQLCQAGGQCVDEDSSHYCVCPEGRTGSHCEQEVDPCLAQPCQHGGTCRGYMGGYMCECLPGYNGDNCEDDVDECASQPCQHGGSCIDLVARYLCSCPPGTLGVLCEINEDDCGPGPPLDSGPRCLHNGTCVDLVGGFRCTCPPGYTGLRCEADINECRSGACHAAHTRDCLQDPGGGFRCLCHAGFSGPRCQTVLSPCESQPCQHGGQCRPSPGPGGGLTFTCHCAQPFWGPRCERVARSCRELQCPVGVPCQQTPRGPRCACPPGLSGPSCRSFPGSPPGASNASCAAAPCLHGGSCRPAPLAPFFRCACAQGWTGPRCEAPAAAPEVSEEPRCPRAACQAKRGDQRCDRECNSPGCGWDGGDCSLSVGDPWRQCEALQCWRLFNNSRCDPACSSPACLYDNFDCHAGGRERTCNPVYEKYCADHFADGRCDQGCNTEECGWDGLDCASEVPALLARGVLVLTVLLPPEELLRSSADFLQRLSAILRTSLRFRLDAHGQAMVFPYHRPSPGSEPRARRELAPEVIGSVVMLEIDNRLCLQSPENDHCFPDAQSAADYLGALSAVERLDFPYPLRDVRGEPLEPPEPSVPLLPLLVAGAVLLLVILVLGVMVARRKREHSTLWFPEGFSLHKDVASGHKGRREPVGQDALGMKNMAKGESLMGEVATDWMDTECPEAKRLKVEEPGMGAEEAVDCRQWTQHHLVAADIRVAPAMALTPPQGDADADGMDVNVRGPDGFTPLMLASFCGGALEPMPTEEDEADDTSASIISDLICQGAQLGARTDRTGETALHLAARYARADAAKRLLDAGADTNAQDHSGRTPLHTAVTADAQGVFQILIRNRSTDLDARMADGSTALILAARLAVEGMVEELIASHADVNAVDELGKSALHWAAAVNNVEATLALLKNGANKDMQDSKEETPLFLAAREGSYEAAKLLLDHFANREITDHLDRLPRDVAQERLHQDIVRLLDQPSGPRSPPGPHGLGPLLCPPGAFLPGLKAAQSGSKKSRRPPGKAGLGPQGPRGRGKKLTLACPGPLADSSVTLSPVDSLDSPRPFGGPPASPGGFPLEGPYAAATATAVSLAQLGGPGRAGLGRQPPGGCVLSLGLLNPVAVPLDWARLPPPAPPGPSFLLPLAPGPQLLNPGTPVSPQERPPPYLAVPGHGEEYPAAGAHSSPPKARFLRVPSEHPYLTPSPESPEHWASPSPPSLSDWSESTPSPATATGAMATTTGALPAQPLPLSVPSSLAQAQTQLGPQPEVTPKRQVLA
# [20] = probe aEGFR binding to arrayed compounds – biochemical, biotinylated probe, 635/667 nm fluorescence, primary screen (AID 1097); details: small-molecule microarray, higher = more signal;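 also: probe is a biotinylated anti-EGFR antibody binding compounds printed on slides; score combines fluorescence near 667 nm and signal to noise of each spot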
Compound,composite z-score [1],composite z-score [2],composite z-score [3],composite z-score [4],composite z-score [5],composite z-score [6],composite z-score [7],z-score [8],composite z-score [9],composite z-score [10],composite z-score [11],z-score [12],z-score [13],z-score [14],composite z-score [15],z-score [16],composite z-score [17],composite z-score [18],composite z-score [19],composite z-score [20]
C=CCC(OC(C)=O)[C@@H]1[C@@H](N(Cc2ccc(-c3ccccc3)cc2)C(=O)c2ccc(C)cc2)c2cc(OCCCO)ccc2N1C(=O)c1ccc2ccccc2c1 (stereo not given in full),-0.233,0.0822,-0.116,-0.148,-0.168,-0.138,-0.405,-2.01 (inactive),0.482,-0.0427,0.0718,-2.33 (inactive),-0.326 (inactive),-0.693 (inactive),0.327,1.34 (inactive),-0.173,0.166,0.305,-0.139
COc1ccc(NN2C(C(O)c3ccc(OC)cc3)C=CC3C(=O)N(C4CCCCC4)C(=O)C32)cc1 (stereo not given),-0.147,0.191,-0.0131,0.467,1.18,1.29,0.978,1.55 (inactive),0.775,-0.16,1.43,-0.0924 (inactive),1.01 (inactive),0.365 (inactive),2.12,0.0447 (inactive),0.103,0.157,1.08,0.21
CC(=O)c1ccc(C(O)C2C=CC3C(=O)N(C)C(=O)C3N2NC(=O)OC(C)(C)C)cc1 (stereo not given),0.301,0.169,0.152,1.13,1.61,2.11,1.35,0.929 (inactive),0.948,-0.154,1.54,0.269 (inactive),1.08 (inactive),1.59 (inactive),3.47,-1.24 (inactive),0.236,-0.465,1.11,0.357
C=CCC(OC(C)=O)[C@@H]1[C@@H](N(Cc2ccc(-c3ccccc3)cc2)C(=O)c2ccc(-c3ccccc3)cc2)c2cc(OCCCO)ccc2N1C(=O)c1ccc2ccccc2n1 (stereo not given in full),0.0997,0.185,-0.0945,0.0767,-0.332,0.211,-0.359,-0.0161 (inactive),0.212,0.347,0.474,-0.755 (inactive),-0.638 (inactive),-0.0474 (inactive),0.183,0.853 (inactive),0.121,0.408,0.361,-0.0494
CN1C(=O)C2C(C1=O)C1C=C(c3ccc(CO)cc3)C2C(c2cccs2)N1C (stereo not given),0.085,0.429,-0.0578,0.0934,-0.0125,0.885,1.04,1.63 (inactive),-0.075,-0.137,-0.27,-0.208 (inactive),-2.24 (inactive),1.33 (inactive),0.989,1.24 (inactive),-0.072,-0.518,-0.133,0.637
O=C1OCCC/C=C\[C@H]2OC34C=CCN(Cc5ccccc5)C(=O)[C@H]3N(CCCCCO)C(=O)[C@@H]4C12 (stereo not given in full),0.566,-0.079,-0.147,-0.0433,-1.12,1.05,0.387,2.92 (inactive),-0.693,-0.116,1.01,-1.05 (inactive),-2.16 (inactive),15.7 (active),3.13,0.549 (inactive),-0.166,-0.773,-0.0471,-0.245
COc1cc2c(cc1O)C(c1ccc(CN3CCCC3)cc1)N(Cc1ccc([N+](=O)[O-])o1)CC2 (stereo not given),-0.649,-0.533,-0.158,0.0497,0.345,2.15,0.936,1.06 (inactive),-0.21,-0.354,-0.246,-0.686 (inactive),-2.48 (inactive),-0.604 (inactive),1.65,0.098 (inactive),-0.299,-0.408,0.577,-0.227
COC(=O)[C@@H]1N=C(c2ccc(OCCCO)cc2)O[C@@H]1c1ccccc1CN=[N+]=[N-],0.879,-0.744,0.0062,-0.784,-0.549,1.21,0.945,1.81 (inactive),0.646,0.291,1.01,0.23 (inactive),-0.956 (inactive),-1.14 (inactive),1.74,1.05 (inactive),0.109,-0.0395,0.327,-0.0802
CC(C)(C)OC(=O)CC[C@]1(C(=O)N2CCOCC2)N=C(c2ccc(OCCCO)cc2)O[C@H]1c1ccccc1CN=[N+]=[N-],0.912,1.03,-0.0296,0.286,0.684,1.26,1.5,1.57 (inactive),0.474,0.113,1.55,-0.673 (inactive),0.306 (inactive),-0.611 (inactive),3.32,-0.798 (inactive),-0.127,1.79,0.725,-0.044
C=CCOC(=O)[C@@H]1[C@H]2C(=O)O[C@H](c3ccccc3)[C@H](c3ccccc3)N2[C@H](c2ccc(OCCOC(=O)[C@H]3C[C@H]4C(=O)NCC(=O)N4[C@H]3c3ccc(O)cc3)cc2)[C@@]12C(=O)Nc1ccc(I)cc12,-0.223,0.826,-0.0834,0.22,0.948,0.675,0.86,1.2 (inactive),0.377,-0.54,1.53,1.22 (inactive),0.761 (inactive),4.27 (inactive),2.08,-0.615 (inactive),-0.162,1.59,1.15,0.0026
